Test results published in article PMC9838217, “Structure of SALL4 zinc finger domain reveals link between AT-rich DNA binding and Okihiro syndrome”.
Where a chain is given by its changes, count along the chain named.

target: T1, SALL4 ZFC4 R900W (HT-SELEX) (Mus musculus, UniProt Q8BX22 870-940, R900W); assay: HT-SELEX; high values mean tight binding; conditions: protein: recombinant; vector His6-GST; dsDNA, one strand shown
T1 sequence: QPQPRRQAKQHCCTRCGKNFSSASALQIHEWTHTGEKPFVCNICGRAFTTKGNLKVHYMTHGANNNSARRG
In short: (§1)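 A 100 µl reaction of 10 mM Tris–HCl pH 7.5, 50 mM NaCl, poly(dI-dC) and DTT held purified recombinant mouse SALL4 zinc finger cluster 4 (residues 870–940, 1 µg) and library DNA (1.5 µg first cycle, 200 ng later) for 10 min at room temperature. Complexes captured on Ni2+ beads were washed, PCR-amplified and reselected for up to 6 cycles, in triplicate, then MiSeq-sequenced and scanned for 6-mers. Binding signal is the read fraction of each canonical k-mer expressed as fold change over the initial random library.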

**Q.** How did the binding signal turn out when CCGGCC was run?
**A.** 0.0476 ± 0.00257 fold-change vs cycle 0

**Q.** Which binding signal does the source give for ATGATG here?
**A.** 1.51 ± 0.0621 fold-change vs cycle 0

**Q.** Which binding signal does the source give for ACGCCT here?
**A.** 0.304 ± 0.0301 fold-change vs cycle 0

**Q.** ACGCAC was tested. Which binding signal did it give?
**A.** 0.27 ± 0.0299 fold-change vs cycle 0

**Q.** How did the binding signal turn out when CGCCGA was run?
**A.** 0.0711 ± 0.00229 fold-change vs cycle 0

**Q.** Which binding signal does the source give for CTGTGC here?
**A.** 0.34 ± 0.0263 fold-change vs cycle 0

**Q.** Which binding signal does the source give for CGTTGC here?
**A.** 0.331 ± 0.00332 fold-change vs cycle 0

**Q.** How did the binding signal turn out when GGCAAC was run?
**A.** 0.322 ± 0.0219 fold-change vs cycle 0

**Q.** AGGGCG was tested. Which binding signal did it give?
**A.** 0.146 ± 0.011 fold-change vs cycle 0

**Q.** ATGGCG was tested. Which binding signal did it give?
**A.** 0.236 ± 0.0151 fold-change vs cycle 0

**Q.** For CAAGCG, which binding signal is on record?
**A.** 0.313 ± 0.0138 fold-change vs cycle 0

**Q.** With AGAATA as the sequence, how does the binding signal read?
**A.** 2.17 ± 0.0929 fold-change vs cycle 0

**Q.** Which binding signal does the source give for GCAAGC here?
**A.** 0.302 ± 0.00778 fold-change vs cycle 0

**Q.** With CCCACC as the sequence, how does the binding signal read?
**A.** 0.282 ± 0.00918 fold-change vs cycle 0

**Q.** GGGGCA was tested. Which binding signal did it give?
**A.** 0.178 ± 0.00946 fold-change vs cycle 0

**Q.** AGCGGA was tested. Which binding signal did it give?
**A.** 0.313 ± 0.018 fold-change vs cycle 0

**Q.** Which binding signal does the source give for ATACGA here?
**A.** 1.27 ± 0.0333 fold-change vs cycle 0

**Q.** Which binding signal does the source give for CCGCGC here?
**A.** 0.0273 ± 0.00598 fold-change vs cycle 0

**Q.** With GCACGC as the sequence, how does the binding signal read?
**A.** 0.0991 ± 0.0124 fold-change vs cycle 0

**Q.** Which binding signal does the source give for GGTGCA here?
**A.** 0.359 ± 0.0169 fold-change vs cycle 0

**Q.** Which binding signal does the source give for ATGCGC here?
**A.** 0.153 ± 0.00714 fold-change vs cycle 0

**Q.** How did the binding signal turn out when ACCGCG was run?
**A.** 0.099 ± 0.00138 fold-change vs cycle 0

**Q.** With GGGCCC as the sequence, how does the binding signal read?
**A.** 0.0676 ± 0.00899 fold-change vs cycle 0

**Q.** With GTCCGA as the sequence, how does the binding signal read?
**A.** 0.371 ± 0.00646 fold-change vs cycle 0

**Q.** ACGGGG was tested. Which binding signal did it give?
**A.** 0.257 ± 0.00971 fold-change vs cycle 0

**Q.** CCGGAC was tested. Which binding signal did it give?
**A.** 0.195 ± 0.02 fold-change vs cycle 0

**Q.** CAGCGA was tested. Which binding signal did it give?
**A.** 0.275 ± 0.0083 fold-change vs cycle 0

**Q.** GCGCAA was tested. Which binding signal did it give?
**A.** 0.123 ± 0.00425 fold-change vs cycle 0

**Q.** Which binding signal does the source give for AGGCGG here?
**A.** 0.136 ± 0.00959 fold-change vs cycle 0

**Q.** With AGGCCG as the sequence, how does the binding signal read?
**A.** 0.104 ± 0.0123 fold-change vs cycle 0

**Q.** For AGGCCT, which binding signal is on record?
**A.** 0.384 ± 0.0275 fold-change vs cycle 0

**Q.** Which binding signal does the source give for GCCCAC here?
**A.** 0.151 ± 0.00605 fold-change vs cycle 0

**Q.** For CGTCGA, which binding signal is on record?
**A.** 0.282 ± 0.0144 fold-change vs cycle 0

**Q.** With GCCGCC as the sequence, how does the binding signal read?
**A.** 0.0335 ± 0.00625 fold-change vs cycle 0

**Q.** Which binding signal does the source give for CGCGAG here?
**A.** 0.135 ± 0.0168 fold-change vs cycle 0

**Q.** For ACGTCG, which binding signal is on record?
**A.** 0.298 ± 0.0109 fold-change vs cycle 0

**Q.** How did the binding signal turn out when CGGCTC was run?
**A.** 0.124 ± 0.00754 fold-change vs cycle 0

**Q.** How did the binding signal turn out when CGACCC was run?
**A.** 0.172 ± 0.00839 fold-change vs cycle 0

**Q.** With GCGCTA as the sequence, how does the binding signal read?
**A.** 0.156 ± 0.0119 fold-change vs cycle 0

**Q.** AGCCAG was tested. Which binding signal did it give?
**A.** 0.361 ± 0.0134 fold-change vs cycle 0

target: T2, SALL4 ZFC4 G921D (HT-SELEX) (Mus musculus, UniProt Q8BX22 870-940, G921D); assay: HT-SELEX; high values mean tight binding; conditions: protein: recombinant; vector His6-GST; dsDNA, one strand shown
T2 sequence: T1 sequence with W31R, G52D
In short: as §1

**Q.** For CCGGCC, which binding signal is on record?
**A.** 0.135 ± 0.0646 fold-change vs cycle 0

**Q.** How did the binding signal turn out when ATGATG was run?
**A.** 1.43 ± 0.0931 fold-change vs cycle 0

**Q.** ACGCCT was tested. Which binding signal did it give?
**A.** 0.443 ± 0.0612 fold-change vs cycle 0

**Q.** Which binding signal does the source give for ACGCAC here?
**A.** 0.404 ± 0.0719 fold-change vs cycle 0

**Q.** With CGCCGA as the sequence, how does the binding signal read?
**A.** 0.179 ± 0.0757 fold-change vs cycle 0

**Q.** For CTGTGC, which binding signal is on record?
**A.** 0.471 ± 0.046 fold-change vs cycle 0

**Q.** With CGTTGC as the sequence, how does the binding signal read?
**A.** 0.435 ± 0.0499 fold-change vs cycle 0

**Q.** With GGCAAC as the sequence, how does the binding signal read?
**A.** 0.438 ± 0.0577 fold-change vs cycle 0

**Q.** With AGGGCG as the sequence, how does the binding signal read?
**A.** 0.26 ± 0.0708 fold-change vs cycle 0

**Q.** How did the binding signal turn out when ATGGCG was run?
**A.** 0.371 ± 0.0568 fold-change vs cycle 0

**Q.** Which binding signal does the source give for CAAGCG here?
**A.** 0.452 ± 0.0669 fold-change vs cycle 0

**Q.** AGAATA was tested. Which binding signal did it give?
**A.** 1.84 ± 0.188 fold-change vs cycle 0

**Q.** With GCAAGC as the sequence, how does the binding signal read?
**A.** 0.429 ± 0.0449 fold-change vs cycle 0

**Q.** Which binding signal does the source give for CCCACC here?
**A.** 0.397 ± 0.0572 fold-change vs cycle 0

**Q.** How did the binding signal turn out when GGGGCA was run?
**A.** 0.291 ± 0.0681 fold-change vs cycle 0

**Q.** For AGCGGA, which binding signal is on record?
**A.** 0.432 ± 0.054 fold-change vs cycle 0

**Q.** ATACGA was tested. Which binding signal did it give?
**A.** 1.26 ± 0.0263 fold-change vs cycle 0

**Q.** With CCGCGC as the sequence, how does the binding signal read?
**A.** 0.0941 ± 0.0469 fold-change vs cycle 0

**Q.** For GCACGC, which binding signal is on record?
**A.** 0.21 ± 0.063 fold-change vs cycle 0

**Q.** How did the binding signal turn out when GGTGCA was run?
**A.** 0.479 ± 0.0732 fold-change vs cycle 0

**Q.** For ATGCGC, which binding signal is on record?
**A.** 0.28 ± 0.0818 fold-change vs cycle 0

**Q.** How did the binding signal turn out when ACCGCG was run?
**A.** 0.205 ± 0.0665 fold-change vs cycle 0

**Q.** For GGGCCC, which binding signal is on record?
**A.** 0.178 ± 0.0632 fold-change vs cycle 0

**Q.** How did the binding signal turn out when GTCCGA was run?
**A.** 0.506 ± 0.055 fold-change vs cycle 0

**Q.** ACGGGG was tested. Which binding signal did it give?
**A.** 0.37 ± 0.0678 fold-change vs cycle 0

**Q.** Which binding signal does the source give for CCGGAC here?
**A.** 0.305 ± 0.0661 fold-change vs cycle 0

**Q.** CAGCGA was tested. Which binding signal did it give?
**A.** 0.404 ± 0.0764 fold-change vs cycle 0

**Q.** GCGCAA was tested. Which binding signal did it give?
**A.** 0.249 ± 0.0828 fold-change vs cycle 0

**Q.** For AGGCGG, which binding signal is on record?
**A.** 0.264 ± 0.0731 fold-change vs cycle 0

**Q.** Which binding signal does the source give for AGGCCG here?
**A.** 0.216 ± 0.0702 fold-change vs cycle 0

**Q.** With AGGCCT as the sequence, how does the binding signal read?
**A.** 0.516 ± 0.0785 fold-change vs cycle 0

**Q.** GCCCAC was tested. Which binding signal did it give?
**A.** 0.271 ± 0.0717 fold-change vs cycle 0

**Q.** With CGTCGA as the sequence, how does the binding signal read?
**A.** 0.423 ± 0.0617 fold-change vs cycle 0

**Q.** GCCGCC was tested. Which binding signal did it give?
**A.** 0.107 ± 0.0564 fold-change vs cycle 0

**Q.** How did the binding signal turn out when CGCGAG was run?
**A.** 0.231 ± 0.0693 fold-change vs cycle 0

**Q.** With ACGTCG as the sequence, how does the binding signal read?
**A.** 0.438 ± 0.0515 fold-change vs cycle 0

**Q.** Which binding signal does the source give for CGGCTC here?
**A.** 0.242 ± 0.0735 fold-change vs cycle 0

**Q.** CGACCC was tested. Which binding signal did it give?
**A.** 0.317 ± 0.0852 fold-change vs cycle 0

**Q.** GCGCTA was tested. Which binding signal did it give?
**A.** 0.291 ± 0.093 fold-change vs cycle 0

**Q.** With AGCCAG as the sequence, how does the binding signal read?
**A.** 0.485 ± 0.0483 fold-change vs cycle 0
